Data published in PubChem BioAssay AID1619 (SRMLSC, 2009).
Hit rate of the full screen: of about 220,000 compounds, about 830 (0.38%) were called active.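 Rule for the calls: active = compound inhibiting the enzyme by more than half at any dose during confirmatory dose-response retesting; inconclusive = strong single-dose inhibitors picked by rank but not retested; inactive = the rest.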 A selection follows. Potency and affinity values are given separately.

Biological target: Leucine aminopeptidase (Plasmodium falciparum (isolate 3D7)) (UniProt Q8IL11)
Sequence (Q8IL11 whole entry, looked up): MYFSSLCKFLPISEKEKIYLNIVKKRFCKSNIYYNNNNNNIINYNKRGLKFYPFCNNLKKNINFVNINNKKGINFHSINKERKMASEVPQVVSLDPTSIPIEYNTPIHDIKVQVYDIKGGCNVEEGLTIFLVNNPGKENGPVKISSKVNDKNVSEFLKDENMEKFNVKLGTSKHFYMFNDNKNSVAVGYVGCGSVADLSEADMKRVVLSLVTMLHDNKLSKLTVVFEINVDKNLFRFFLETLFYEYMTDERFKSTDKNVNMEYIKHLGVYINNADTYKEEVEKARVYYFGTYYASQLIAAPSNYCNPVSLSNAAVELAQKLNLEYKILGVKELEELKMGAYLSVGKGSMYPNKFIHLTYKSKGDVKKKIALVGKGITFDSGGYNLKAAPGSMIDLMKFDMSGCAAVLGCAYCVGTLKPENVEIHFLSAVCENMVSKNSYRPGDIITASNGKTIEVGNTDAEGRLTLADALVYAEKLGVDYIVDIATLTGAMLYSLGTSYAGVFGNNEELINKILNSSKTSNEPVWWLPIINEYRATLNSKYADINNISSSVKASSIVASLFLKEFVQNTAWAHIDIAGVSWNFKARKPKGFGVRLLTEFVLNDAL
Assay: P. falciparum M17LAP inhibitors, primary screen, biochemical, fluorogenic H-Leu-NHMec substrate, 1536-well (AID 1619);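 note: plate controls were full reaction with DMSO carrier for no effect and no enzyme background for full effect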
Details: recombinant M17LAP, H-Leu-NHMec fluorogenic kinetic assay; at 30 µM; stronger effect = higher value

inhibition, inactive:
COc1ccccc1C(=O)N1CCN(Cc2nc3cc([N+](=O)[O-])ccc3n2C)CC1 6.22%, Cc1cc(S(=O)(=O)Nc2cccc(Cl)c2)c(C)s1 4.03%, COc1cccc(NS(=O)(=O)c2cc(C)sc2C)c1 11.3%, CC(=O)Nc1ccc(C2=NN(C)C(=NCc3ccccc3)SC2)cc1 -2.31%, N=c1n(Cc2ccc(Cl)cc2)c2ccccc2n1CC(O)COc1ccccc1 (stereo not given) 6.49%, Cc1c(Cl)cccc1NS(=O)(=O)c1ccc2c(c1)C1C=CCC1C(c1ccc(C(=O)O)cc1)N2 (stereo not given) 47.6%, COc1ccc(C(=O)N/N=C(\C)c2ccc3c(c2)C2C=CCC2C(c2ccccc2)N3)cc1 (stereo not given) 20.2%, COc1ccc(N2C(=O)C3CCCN3C2c2ccc(C)cc2)cc1Cl (stereo not given) -8.88%, CSCCC(NS(=O)(=O)c1ccc2ccccc2c1)C(=O)O (stereo not given) 12.2%, CSCCC(NS(=O)(=O)c1ccc(Cl)c(Cl)c1)C(=O)O (stereo not given) -4.93%, O=C(NCCn1cc(SCc2ccc(F)cc2)c2ccccc21)c1ccccc1F 12.4%, O=C(O)c1cccc(Cn2c(Cl)c(/C=N/NC(=O)c3cccc(O)c3)sc2=O)c1 34%, O=C(O)c1cccc(Cn2c(Cl)c(/C=N/NC(=O)c3cc4ccccc4cc3O)sc2=O)c1 -0.68%, O=C(O)c1cccc(Cn2c(Cl)c(/C=N/NC(=O)c3ccc(O)cc3)sc2=O)c1 53.6%, O=C(O)c1cccc(Cn2c(Cl)c(/C=N/NC(=O)c3ccccc3O)sc2=O)c1 35.2%, COC(=O)c1cccc(Cn2c(Cl)c(/C=N/NC(=O)c3ccccc3Cl)sc2=O)c1 13.4%, COc1ccc(C(=O)N/N=C/c2sc(=O)n(Cc3cccc(C(=O)O)c3)c2Cl)cc1 43.6%, COC(=O)/C(=N/Nc1cccc(C)c1)N1CCCc2ccccc21 1.03%, Oc1ccc(CCc2n[nH]c(=S)n2-c2ccc(F)cc2)cc1 -8.27%, CCOc1ccccc1N1C(=O)CC(Sc2ncccc2C(=O)O)C1=O (stereo not given) 17.5%, CCOC(=O)CN1C(=O)C(Sc2n[nH]c(-c3ccccc3)n2)CCc2ccccc21 (stereo not given) 16.8%, COc1ccc(N2C(=O)CC(Sc3n[nH]c(-c4ccccc4)n3)C2=O)cc1 (stereo not given) 16.4%, COc1ccc(N2C(=O)CC(Sc3n[nH]c(-c4ccc(C)cc4)n3)C2=O)cc1 (stereo not given) 51.7%, COc1cc2ncnc(NCc3ccccc3)c2cc1OC 14.9%, O=S(=O)(c1cccs1)N1CN(Cc2ccccc2)c2nc3ccccc3nc21 -4.62%, CCC(=O)NCc1csc(-c2cccs2)n1 -3.47%, O=C(NCCN1CCOCC1)NC1(C(F)(F)F)Oc2ccc(Cl)cc2O1 (stereo not given) 28.4%, O=C(Nc1cc(N2CCOCC2)ncn1)NC1(C(F)(F)F)Oc2ccccc2O1 5.1%, Cn1nc(C(F)(F)F)c(-c2ccc(F)cc2)c1NC(=O)c1cccnc1 -2.14%, COc1ccc(/C=C2\NC(=O)C(C=NCc3ccccc3)=C2O)cc1 0.26%, COc1ccc(-c2nnc(SCC(=O)NCCc3ccccc3)o2)cc1 -10.2%, CC(=O)Nc1ccc(NC(=O)CSc2ccc(C)cc2)cc1 -3.31%, Cc1ccc(C(=O)CSc2nnc(C)s2)cc1 -0.76%, Cc1cc(C)nc(SCC(=O)OCN2C(=O)c3ccccc3C2=O)n1 8.29%, Cc1ccc(NC(=O)CSc2nnc(CCC(=O)O)c(=O)[nH]2)cc1 13.7%, Cn1cnnc1SCC(=O)OCN1C(=O)c2ccccc2C1=O 3.47%, Cc1ccc(C(=O)CSc2nc(C)cc(=O)[nH]2)cc1 9.23%, CCCn1c(SCC(=O)c2ccc(CC)cc2)n[nH]c1=O 26.6%, CCc1ccc(C(=O)CSc2nc3ccccc3c(=O)[nH]2)cc1 -2.74%, CCOC(=O)C[N+](C)(C)CCOC1CC2CCC1(C)C2(C)C (stereo not given) 3.08%, O=C(c1cnn2c(C(F)(F)F)cc(-c3ccc4c(c3)OCO4)nc12)N1CCCCC1 6.7%, O=C(NCCC1=CCCCC1)C1CCN(C(=O)Cc2ccccc2)CC1 6.09%, O=C(CSc1n[nH]c(-c2cccs2)n1)N1CCCc2ccccc21 1.29%, Fc1ccc(CNc2nc3ccccc3n3cnnc23)cc1 -2.38%, CCOC(=O)C1CN(S(=O)(=O)c2ccccc2)CCN1S(=O)(=O)c1ccccc1 (stereo not given) -13.2%, CCCCCn1c(CNC(=O)COC)nc2ccccc21 -1.06%, CN(CC(=O)Nc1ccc(N2CCOCC2)cc1)CC(=O)Nc1cccc(C#N)c1 17.1%, CC(C)Oc1ccc(C(CC(=O)O)NC(=O)C2CCCCC2)cc1 (stereo not given) 4.14%, Cc1nc(SCC(=O)c2ccc(F)cc2)n[nH]1 19.2%, CC(C)(C)c1ccc(C(=O)CSc2nc3ccccc3c(=O)[nH]2)cc1 9.78%, CC(C)(C)c1ccc(C(=O)CSc2n[nH]c(=O)[nH]c2=O)cc1 -4.96%, Cc1ccc(C(=O)CSc2n[nH]c(C)n2)cc1 46.4%, CC(C)Oc1ccc(C(CC(=O)O)NC(=O)C(Sc2ccccc2)c2ccccc2)cc1 (stereo not given) 19.5%, O=C(CCC(=O)Nc1ccccc1)NNC(=O)c1ccccc1Cl -1.79%, CCCN1Cc2cccc(C(=O)Nc3ccc(C)cc3)c2C1=O -1.02%, COCCNC(=S)N1CCC(Cc2ccccc2)CC1 1.83%, CC(=O)Nc1ccc(Sc2ccccc2C(=O)O)cc1 6.89%, CCOC(=O)C1CCCN(C(=O)c2cc(Nc3ccc(OC)cc3OC)nc3ccccc23)C1 (stereo not given) -1.02%, O=C(NCCc1ccc(S(=O)(=O)N2CCCC2)cc1)c1cccs1 22.4%, O=C(CSc1nnc(CNC(=O)c2ccco2)o1)Nc1ccccc1 21.5%
